Measured values as given in PubChem BioAssay AID1159580 (chemical genetic matrix, 2015).
Out of some 5,500 compounds screened, about 2,000 (36%) were called active. About 18% were inconclusive and are not listed. No stated cut-off is given here; in the data, active means normalized growth mostly below about 0.91 (no sharp cut-off); inconclusive means no clear call, values can overlap the other calls; inactive means mostly above about 0.92. The list shows a part of the results.

Experiment: chemical genetic growth profiling, strain panel (AID 1159580);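 further: tested at 20 µM; growth read once vehicle control cultures reached saturation at 30 °C; 1 = growth at the plate median or of vehicle wells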
Conditions: S. cerevisiae deletion strains, growth OD
[1] = locus YAR019C, strain CDC15, stronger effect = lower value
[2] = locus YBL105C, strain PKC1, stronger effect = lower value
[3] = locus YBR135W, strain CKS1, stronger effect = lower value
[4] = locus YBR136W, strain MEC1, stronger effect = lower value
[5] = locus YBR160W, strain CDC28, stronger effect = lower value
[6] = locus YDL017W, strain CDC7, stronger effect = lower value
[7] = locus YDL028C, strain MPS1, stronger effect = lower value
[8] = locus YDL101C, strain DUN1, stronger effect = lower value
[9] = locus YDL108W, strain KIN28, stronger effect = lower value
[10] = locus YDL132W, strain cdc53, stronger effect = lower value
[11] = locus YDL214C, strain PRR2, stronger effect = lower value
[12] = locus YDR052C, strain DBF4, stronger effect = lower value
[13] = locus YDR054C, strain cdc34, stronger effect = lower value
[14] = locus YDR226W, strain ADK1, stronger effect = lower value
[15] = locus YDR477W, strain SNF1, stronger effect = lower value
[16] = locus YER123W, strain YCK3, stronger effect = lower value
[17] = locus YER133W, strain GLC7, stronger effect = lower value
[18] = locus YFL009W, strain cdc4, stronger effect = lower value
[19] = locus YFL029C, strain CAK1, stronger effect = lower value
[20] = locus YFR003C, strain YPI1, stronger effect = lower value
[21] = locus YFR019W, strain FAB1, stronger effect = lower value
[22] = locus YFR028C, strain CDC14, stronger effect = lower value
[23] = locus YGR040W, strain KSS1, stronger effect = lower value
[24] = locus YGR052W, strain FMP48, stronger effect = lower value
[25] = locus YGR092W, strain DBF2, stronger effect = lower value
[26] = locus YHR030C, strain SLT2, stronger effect = lower value
[27] = locus YHR079C, strain IRE1, stronger effect = lower value
[28] = locus YHR082C, strain KSP1, stronger effect = lower value
[29] = locus YHR205W, strain SCH9, stronger effect = lower value
[30] = locus YIL147C, strain SLN1, stronger effect = lower value
[31] = locus YJL095W, strain BCK1, stronger effect = lower value
[32] = locus YJL128C, strain PBS2, stronger effect = lower value
[33] = locus YJL157C, strain FAR1, stronger effect = lower value
[34] = locus YJR016C, strain ILV3, stronger effect = lower value
[35] = locus YJR066W, strain TOR1 (second series), stronger effect = lower value
[36] = locus YJR066W, strain TOR1, stronger effect = lower value
[37] = locus YKL048C, strain ELM1, stronger effect = lower value
[38] = locus YKL067W, strain YNK1, stronger effect = lower value
[39] = locus YKL101W, strain HSL1, stronger effect = lower value
[40] = locus YKL193C, strain SDS22, stronger effect = lower value
[41] = locus YKL203C, strain TOR2, stronger effect = lower value
[42] = locus YLR113W, strain HOG1, stronger effect = lower value
[43] = locus YLR133W, strain CKI1, stronger effect = lower value
[44] = locus YLR403W, strain SFP1, stronger effect = lower value
[45] = locus YML070W, strain DAK1, stronger effect = lower value
[46] = locus YMR001C, strain CDC5, stronger effect = lower value
[47] = locus YMR205C, strain PFK2 (second series), stronger effect = lower value
[48] = locus YMR277W, strain FCP1, stronger effect = lower value
[49] = locus YNL006W, strain LST8, stronger effect = lower value
[50] = locus YNL020C, strain ARK1, stronger effect = lower value
[51] = locus YNL161W, strain CBK1, stronger effect = lower value
[52] = locus YNL183C, strain NPR1, stronger effect = lower value
[53] = locus YNL207W, strain RIO2, stronger effect = lower value
[54] = locus YNL222W, strain SSU72, stronger effect = lower value
[55] = locus YNL307C, strain MCK1 (second series), stronger effect = lower value
[56] = locus YOL078W, strain AVO1, stronger effect = lower value
[57] = locus YOL136C, strain PFK27, stronger effect = lower value
[58] = locus YOR061W, strain CKA2, stronger effect = lower value
[59] = locus YOR119C, strain RIO1, stronger effect = lower value
[60] = locus YOR231W, strain MKK1, stronger effect = lower value
[61] = locus YOR329C, strain SCD5, stronger effect = lower value
[62] = locus YPL031C, strain PHO85, stronger effect = lower value
[63] = locus YPL153C, strain RAD53, stronger effect = lower value
[64] = locus YPL204W, strain HRR25, stronger effect = lower value
[65] = locus YPL209C, strain IPL1, stronger effect = lower value
[66] = locus YPL256C, strain CLN2, stronger effect = lower value
[67] = locus YPR025C, strain CCL1, stronger effect = lower value
[68] = locus YPR106W, strain ISR1, stronger effect = lower value
[69] = locus YPR111W, strain DBF20, stronger effect = lower value
[70] = strain NNK1, stronger effect = lower value
[71] = strain TSCII, stronger effect = lower value

Measured: normalized growth

Oc1ccc2c3c1O[C@H]1[C@@H](O)CC[C@@]4(O)C(C2)N(CC2CCC2)CCC314 (some centres undefined)
inactive: locus YAL040C, strain CLN3, stronger effect = lower value 1.01 | locus YCL061C, strain MRC1 (second series), stronger effect = lower value 0.998 | locus YDR150W, strain NUM1, stronger effect = lower value 1.01 | locus YDR363W, strain ESC2, stronger effect = lower value 1.01 | locus YER002W, strain NOP16, stronger effect = lower value 1 | locus YMR263W, strain SAP30, stronger effect = lower value 1 | locus YMR307W, strain GAS1, stronger effect = lower value 0.998 | locus YNL128W, strain TEP1, stronger effect = lower value 0.995 | locus YNL153C, strain GIM3, stronger effect = lower value 1.01 | locus YNL175C, strain NOP13, stronger effect = lower value 1.01 | locus YNL197C, strain WHI3, stronger effect = lower value 1.03 | locus YNL224C, strain SQS1, stronger effect = lower value 1.02 | locus YNL322C, strain KRE1, stronger effect = lower value 1.01 | locus YOR083W, strain WHI5 (second series), stronger effect = lower value 0.984 | locus YPL241C, strain CIN2, stronger effect = lower value 1

O=C(c1ccc(Cl)cc1)N(Cc1ccccc1)Cc1cccnc1
inactive: [1] 0.994 | [2] 0.985 | [3] 0.989 | [4] 0.979 | [5] 0.986 | [6] 0.981 | [7] 0.989 | [8] 0.987 | [9] 0.98 | [10] 0.993 | [11] 0.866 | [12] 0.985 | [13] 0.987 | [14] 0.987 | [15] 0.886 | [16] 0.748 | [17] 0.868 | [18] 0.994 | [19] 0.996 | [20] 0.983 | [21] 0.801 | [22] 0.992 | [23] 0.874 | [24] 0.869 | [25] 0.865 | [26] 0.976 | [27] 0.96 | [28] 0.896 | [29] 0.918 | [30] 0.977 | [31] 0.862 | [32] 0.956 | [33] 0.845 | [34] 0.99 | [35] 0.853 | [36] 0.89 | [37] 0.965 | [38] 0.885 | [39] 0.905 | [40] 0.987 | [41] 0.944 | [42] 0.884 | [43] 0.905 | [44] 0.864 | [45] 0.859 | [46] 0.991 | [47] 0.885 | [48] 0.989 | [49] 1.01 | [50] 0.885 | [51] 0.994 | [52] 0.909 | [53] 0.986 | [54] 0.989 | [55] 0.885 | [56] 0.994 | [57] 0.877 | [58] 0.828 | [59] 0.915 | [60] 0.912 | [61] 0.991 | [62] 0.877 | [63] 0.851 | [64] 0.885 | [65] 0.988 | [66] 0.966 | [67] 0.984 | [68] 0.995 | [69] 0.998 | [70] 0.991 | [71] 0.995

O=C(c1cccs1)N(Cc1cccnc1)Cc1ccc(Cl)cc1Cl
inactive: [1] 0.979 | [2] 0.966 | [3] 0.961 | [4] 0.955 | [5] 0.964 | [6] 0.968 | [7] 0.961 | [8] 0.97 | [9] 0.96 | [10] 0.96 | [11] 0.94 | [12] 0.96 | [13] 0.968 | [14] 0.96 | [15] 0.934 | [16] 0.887 | [17] 0.946 | [18] 0.96 | [19] 0.97 | [20] 0.966 | [21] 0.918 | [22] 0.965 | [23] 0.92 | [24] 1.01 | [25] 0.984 | [27] 1.21 | [28] 1.07 | [29] 0.971 | [30] 0.964 | [31] 1.04 | [32] 0.939 | [33] 0.95 | [34] 0.971 | [35] 0.941 | [36] 1.1 | [37] 0.963 | [38] 0.938 | [39] 0.929 | [40] 0.969 | [41] 1.02 | [42] 1 | [43] 0.945 | [44] 0.965 | [45] 0.929 | [46] 0.966 | [47] 0.944 | [48] 0.974 | [49] 0.967 | [50] 0.947 | [51] 0.968 | [52] 1.04 | [53] 0.969 | [54] 0.957 | [55] 0.955 | [56] 0.962 | [57] 0.906 | [58] 0.929 | [59] 0.978 | [60] 0.997 | [61] 0.972 | [62] 0.927 | [63] 0.937 | [64] 0.902 | [65] 0.969 | [67] 0.965 | [68] 0.969 | [69] 0.955 | [70] 0.975 | [71] 0.966
active: [26] 1.22 [resistant] | [66] 1.15 [resistant]

CC(C)(C)C(=O)N(Cc1cccnc1)Cc1ccc(Cl)cc1Cl
inactive: [1] 0.998 | [2] 0.988 | [3] 1 | [4] 0.986 | [5] 0.995 | [6] 0.992 | [7] 0.992 | [8] 0.985 | [9] 0.982 | [10] 0.997 | [11] 0.914 | [12] 0.993 | [13] 0.991 | [14] 1 | [15] 0.948 | [16] 0.842 | [17] 0.948 | [18] 0.998 | [19] 0.996 | [20] 0.993 | [21] 0.9 | [22] 1 | [23] 0.928 | [24] 1.01 | [25] 0.936 | [26] 1.07 | [27] 1.01 | [28] 1.02 | [29] 0.935 | [30] 0.983 | [31] 1.04 | [32] 0.96 | [33] 0.909 | [34] 0.998 | [35] 0.909 | [36] 0.995 | [37] 0.973 | [38] 0.938 | [39] 0.943 | [40] 0.995 | [41] 0.99 | [42] 1.02 | [43] 0.952 | [44] 0.913 | [45] 0.907 | [46] 0.995 | [47] 0.936 | [48] 0.996 | [49] 1 | [50] 0.934 | [51] 0.997 | [52] 1.02 | [53] 1 | [54] 0.993 | [55] 0.963 | [56] 1 | [57] 0.919 | [58] 0.906 | [59] 0.988 | [60] 1.02 | [61] 0.996 | [62] 0.925 | [63] 0.917 | [64] 0.927 | [65] 0.989 | [66] 1.02 | [67] 0.995 | [68] 0.992 | [69] 0.997 | [70] 0.993 | [71] 0.996

O=S(=O)(c1ccc(Cl)cc1)N(Cc1cccnc1)Cc1ccc(Cl)cc1Cl
inactive: [1] 0.951 | [2] 0.966 | [3] 0.962 | [4] 0.95 | [5] 0.969 | [6] 0.968 | [7] 0.96 | [8] 0.967 | [9] 0.946 | [10] 0.929 | [11] 0.732 | [12] 0.924 | [13] 0.928 | [14] 0.938 | [18] 0.947 | [19] 0.942 | [20] 0.963 | [22] 0.94 | [25] 0.704 | [27] 0.55 | [28] 0.7 | [29] 0.583 | [30] 0.939 | [32] 0.958 | [33] 0.715 | [34] 0.949 | [37] 0.89 | [38] 0.745 | [39] 0.799 | [40] 0.941 | [43] 0.767 | [46] 0.963 | [48] 0.932 | [49] 0.959 | [50] 0.743 | [51] 0.968 | [53] 0.913 | [54] 0.961 | [55] 0.68 | [56] 0.946 | [57] 0.711 | [58] 0.787 | [60] 0.593 | [61] 0.96 | [65] 0.949 | [67] 0.952 | [68] 0.962 | [69] 0.975 | [70] 0.948 | [71] 0.927
active: [15] 0.537 | [16] 0.469 | [17] 0.57 | [21] 0.727 | [23] 0.518 | [24] 0.543 | [26] 0.465 | [31] 0.273 | [35] 0.586 | [36] 0.46 | [41] 0.408 | [42] 0.54 | [44] 0.549 | [45] 0.673 | [47] 0.713 | [52] 0.47 | [59] 0.428 | [62] 0.478 | [63] 0.42 | [64] 0.526 | [66] 0.674
